This is a sample that favours compounds with a hit; in the whole collection about 3.4% have one here.
Giardia FBPA inh: blocks Giardia fructose-bisphosphate aldolase activity; Potency, µM (top dose mostly 59.6 µM), actives largely listed as inhibitors; A8B2U2; 290,000 compounds, 0.71% hits; AID 2451; purified Giardia FBPA; also: nearly all actives have a fitted effect of over 55% in size
Target sequence (A8B2U2 whole entry, looked up): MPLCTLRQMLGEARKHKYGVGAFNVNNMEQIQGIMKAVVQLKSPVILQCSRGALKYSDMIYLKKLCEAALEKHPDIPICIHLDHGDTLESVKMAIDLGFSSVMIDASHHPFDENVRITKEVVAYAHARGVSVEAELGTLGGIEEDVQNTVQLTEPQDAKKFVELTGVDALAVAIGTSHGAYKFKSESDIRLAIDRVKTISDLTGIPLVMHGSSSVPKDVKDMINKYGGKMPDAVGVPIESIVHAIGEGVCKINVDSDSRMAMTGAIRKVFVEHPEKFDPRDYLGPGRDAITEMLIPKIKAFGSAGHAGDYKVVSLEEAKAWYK
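40 nM FBPA preincubated 10 min at RT with compound (up to 57.5 uM final), then substrate plus GAPDH/TPI/NAD/arsenate coupling and diaphorase/resazurin added. Fluorescence read after 20 min at RT, 525/598 nm.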
Sm TGR inh: blocks Schistosoma mansoni thioredoxin glutathione reductase; AID 485364; 360,000 compounds, 3% hits; purified TGR, DTNB reduction, TNB absorbance 405 nm; Q962Y6; Potency, µM (series often up to 114 µM), most hits filed as inhibitors; also: nearly all actives have a fitted effect of over 60% in size
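TGR 20 nM + NADPH 100 uM (dispensed conc.), cpd preinc 15 min RT; start with NADPH (500 uM addition) then DTNB (15 mM addition). Kinetic TNB absorbance, 405 nm filter. Four-parameter Hill fit across titration.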
RE007 growth inh: less growth of the S. pombe RE007 Vpr strain | S. pombe RE007 Vpr strain, BacTiter-Glo ATP luminescence, 24 h | Potency, µM (top dose mostly 92.2 µM), usual class: inhibitors | 360,000 compounds, 0.21% hits | AID 651644; active = well fitted falling curve with a large enough effect; inconclusive = small, poorly fitted or top-dose-only effect; inactive = no such curve, though single readings can be large or run the other way; also: nearly all actives have a fitted effect of over 50% in size
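Fission yeast strain RE007, carrying one chromosomally integrated HIV-1 vpr copy, was seeded at OD 0.01 in PMG+AL medium with 23 nL pinned compound. After 24 h at 30 °C and 99% humidity, viability was read by BacTiter-Glo luminescence.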
AmpC inh detg: AmpC beta-lactamase inhibition with detergent present; P00811; 370,000 compounds, 0.041% hits; AID 485294; AmpC hydrolysis of nitrocefin, absorbance 480 nm, 0.01% Triton; Potency, µM (titrated, usually from 114 µM), hits mostly inhibitors; also: nearly all actives have a fitted effect of over 25% in size
Target sequence (P00811 whole entry, looked up): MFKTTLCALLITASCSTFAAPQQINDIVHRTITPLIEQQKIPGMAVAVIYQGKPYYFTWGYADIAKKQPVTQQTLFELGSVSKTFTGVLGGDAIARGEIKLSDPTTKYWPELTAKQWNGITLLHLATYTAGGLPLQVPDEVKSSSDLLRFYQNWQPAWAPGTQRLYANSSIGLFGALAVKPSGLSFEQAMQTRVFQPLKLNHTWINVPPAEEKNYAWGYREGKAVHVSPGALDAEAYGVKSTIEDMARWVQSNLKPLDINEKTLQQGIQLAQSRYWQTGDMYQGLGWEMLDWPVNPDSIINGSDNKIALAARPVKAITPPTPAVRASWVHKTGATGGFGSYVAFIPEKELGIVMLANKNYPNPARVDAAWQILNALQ
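AmpC (5.3 nM in the dispensed reagent) in 20 mM phosphate pH 7.0 with 0.01% (detergent screen) or 0.0001% Triton X-100 was preincubated with compounds for 15 min at room temperature. Nitrocefin was then added from an 800 uM solution, and hydrolysis was followed at 480 nm.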
AmpC no deterg: AmpC beta-lactamase inhibition without detergent | P00811 | AmpC nitrocefin hydrolysis, absorbance 480 nm, 0.0001% Triton | Potency, µM (doses to about 57.1 µM), hits mostly inhibitors | 330,000 compounds, 0.52% hits | AID 485341; also: nearly all actives have a fitted effect of over 20% in size
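20 mM phosphate pH 7.0 + 0.01% (detergent screen) or 0.0001% Triton X-100; 5.3 nM AmpC reagent; cpd preinc 15 min RT; nitrocefin (800 uM stock) to start; A480 q20 s × 4 min; Activity was normalised to no-enzyme and no-compound control wells.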
Large screens that a line does not name were inactive. Unless noted, calls follow the shape of the dose curve; as a rule, active = well fitted curve in the direction sought with a large enough effect; inconclusive = small, poorly fitted or top-dose-only effect, or another doubt; inactive = no such curve, though single readings can be large; an effect the other way counts as inactive or inconclusive.

COc1ccccc1CNC(=O)COC(=O)c1cc(-c2ccco2)nc2ccccc12	Sm TGR inh 10µM
CC(C(=O)NC1C(=O)N2C(C(=O)O)=C(CSc3nnnn3C)CSC12)n1cc(Br)cn1 (centres undefined)	Giardia FBPA inh inconclusive, Sm TGR inh 0.562µM
CCCCN(CC)Cc1ccc(CNC(=S)Nc2cccc(F)c2)o1	Giardia FBPA inh inconclusive, Sm TGR inh 40µM
O=c1c(Cl)c(O)c2cccc3c4ccccc4n1c23	none
O=C(/C=C/c1c[nH]c2ccccc12)c1ccccc1	RE007 growth inh inconclusive, AmpC no deterg 16µM
Cc1cccc(C)c1NC(=O)CC1SC2=NCCN2C1=O (centres undefined)	Sm TGR inh 25µM
CC(C)(C)C(=O)Cn1ncc(Cl)c(Cl)c1=O	Sm TGR inh 39.8µM
O=c1[nH]c(=O)n(-c2cccc(F)c2)c(O)c1/C=C1\C=Nc2ccccc21	Sm TGR inh 35.5µM
CC1CCC/C(=C\Nc2ccc(O)cc2)C1=O (centres undefined)	Giardia FBPA inh 7.9µM, Sm TGR inh 40µM, AmpC inh detg inconclusive
Cc1cn2c(=O)cc(COc3ccccc3NC(=O)c3ccco3)nc2s1	none (no result: Giardia FBPA inh, RE007 growth inh, AmpC no deterg)
O=C(NCc1cccnc1)C1c2ccccc2C(=O)N1C1CCCC1 (centres undefined)	AmpC inh detg inconclusive, AmpC no deterg 20µM
CC(C)C(OC(=O)c1cccs1)C(=O)NCc1cccs1 (centres undefined)	none
O=C(CSc1n[nH]c(-c2ccncc2)n1)c1cccc([N+](=O)[O-])c1	none
COc1ccccc1N(O)C1CC(=O)N(c2ccc(Br)cc2)C1=O (centres undefined)	Sm TGR inh 2.8µM, AmpC inh detg inconclusive, AmpC no deterg inconclusive
O=S1(=O)NC2c3ccccc3CC2O1 (centres undefined)	Sm TGR inh 25.1µM, AmpC inh detg inconclusive
CCCCN1CC2([N+](=O)[O-])C=CC(=O)C([N+](=O)[O-])(C1)C2CC(=O)c1ccccc1 (centres undefined)	Sm TGR inh 22µM, AmpC inh detg inconclusive
O=C1c2c([N+](=O)[O-])cc([N+](=O)[O-])cc2S(=O)N1Cc1ccccc1 (centres undefined)	Sm TGR inh 40µM
Cc1ccc(NCCC(=O)c2cccc([N+](=O)[O-])c2)c(C)c1	Sm TGR inh 0.5µM, RE007 growth inh 5.6µM, AmpC no deterg 20µM
CC(=O)c1cccc(S(=O)(=O)N2CCCC(c3nc(-c4ccc(C)o4)no3)C2)c1 (centres undefined)	Sm TGR inh 50µM
Cc1ccc(N2C(=O)NC(=O)/C(=C\c3ccc(N4CCOCC4)cc3)C2=O)cc1	Sm TGR inh inconclusive
O=C1c2ccc(Oc3cccc([N+](=O)[O-])c3)cc2C(=O)N1c1ccccn1	none
Cc1ccc(N2C(=O)NC(=O)/C(=C\c3ccc([N+](=O)[O-])o3)C2=O)cc1	Giardia FBPA inh inconclusive, Sm TGR inh 8.91µM (no result: RE007 growth inh)
O=C(CN1CCN(c2ccc(C(F)(F)F)cn2)CC1)Nc1ccc2c(c1)OCO2	none
O=C(NC1CCS(=O)(=O)C1)c1cccc(S(=O)(=O)N2CCCCCC2)c1 (centres undefined)	none
CC(=O)N1CCc2cc(S(=O)(=O)NCCN3CCC(C)CC3)ccc21	none
CCC1(NS(=O)(=O)c2ccc(N)cc2)C(=O)N(C)C(=O)N(C)C1=O	none (no result: Giardia FBPA inh, Sm TGR inh, AmpC inh detg, AmpC no deterg)
O=C(CSc1nc2ncc(Br)cc2[nH]1)c1cccc([N+](=O)[O-])c1	AmpC inh detg inconclusive, AmpC no deterg 32µM
Cn1cncc1C#Cc1ccc2cc(CCO)oc(=O)c2c1	Sm TGR inh 11.2µM (no result: Giardia FBPA inh)
O=C(NCC1CCCO1)c1cc(S(=O)(=O)N2CCCCC2)ccc1Cl (centres undefined)	Sm TGR inh 2.8µM (no result: Giardia FBPA inh)
CCC(=O)Oc1ccc2c(c1)O/C(=C\c1ccco1)C2=O	Sm TGR inh 11µM, RE007 growth inh inconclusive
Nc1cc(-c2ccc(Br)cc2)nn1Cc1ccccc1	none
Cc1ccc(S(=O)(=O)/N=C2/NC(=O)/C(=C/c3cccnc3)S2)cc1	AmpC inh detg inconclusive
COc1ccc(CN2C(=O)c3cccnc3C2=O)cc1S(=O)(=O)N1CCCC(C)C1 (centres undefined)	none
O=C1/C(=C/c2ccncc2)CCC/C1=C\c1ccncc1	Sm TGR inh 11µM, RE007 growth inh inconclusive, AmpC inh detg inconclusive
CN(C)S(=O)(=O)c1ccc(C(=O)Nc2nnc(-c3ccc4c(c3)CCCC4)o2)cc1	Giardia FBPA inh inconclusive, AmpC inh detg inconclusive, AmpC no deterg 2.8µM
N=c1sccn1CC(=O)NC(=O)NC1CCCC1	none
COc1ccccc1O	AmpC inh detg inconclusive
COc1ccccc1C(=O)NC(C)C(c1cccs1)N1CCOCC1 (centres undefined)	AmpC inh detg inconclusive
O=C(Cn1ncn2nc(-c3ccccc3)cc2c1=O)NCc1ccccn1	none (no result: Giardia FBPA inh)
Cc1ccc(CNC(=O)C2CCN(C(=O)N3CC(C)Oc4ccc(Cl)cc43)CC2)cc1 (centres undefined)	none (no result: Giardia FBPA inh, RE007 growth inh, AmpC no deterg)
CCNC(=S)Nc1ccc(Cl)cc1	Sm TGR inh inconclusive
O=C(CSc1nc2[nH]ncc2c(=O)[nH]1)Nc1ccc(Cl)c(Cl)c1	AmpC inh detg inconclusive (no result: Giardia FBPA inh)
COc1ccccc1CN(Cc1cc2c(C)ccc(C)c2[nH]c1=O)Cc1nnnn1Cc1ccco1	Sm TGR inh 45µM
O=C(O)COc1ccc(S(=O)(=O)NCCc2ccccc2)cc1	AmpC inh detg inconclusive
CCCCCCC(=O)N(O)C1CC(=O)N(c2ccc(F)cc2)C1=O (centres undefined)	Sm TGR inh 0.63µM, RE007 growth inh 6.3µM
CCOc1ccc(CCNC(=O)c2cnc3sc(N4CCOCC4)nn3c2=O)cc1	Sm TGR inh inconclusive (no result: Giardia FBPA inh, RE007 growth inh, AmpC no deterg)
CCCOc1ccc(C(=O)OCCN(CC)CC)cc1N	AmpC inh detg inconclusive
CC=C(CC)C1(CC)C(=O)NC(=S)NC1=O	none (no result: Giardia FBPA inh, Sm TGR inh, AmpC inh detg, AmpC no deterg)
N#CC1=C2SCN(C3CCCCC3)CN2C(=O)CC1c1ccc(Cl)cc1 (centres undefined)	Sm TGR inh 7.9µM (no result: Giardia FBPA inh, RE007 growth inh, AmpC no deterg)
O=C1CC(N2CC2)C(=O)N1c1ccccc1 (centres undefined)	none (no result: Giardia FBPA inh, Sm TGR inh, AmpC inh detg, AmpC no deterg)
CC(C)(C)c1cc(-c2csc(Nc3ccccc3)[n+]2Cc2ccc(C(=O)O)cc2)cc(C(C)(C)C)c1O	none
CCC(C)/C=C/C1=CC2=C(Cl)C(=O)C3(C)OC(=O)C(C(=O)C(C)C(C)O)C3C2=CO1 (centres undefined)	Sm TGR inh 50µM
O=[N+]([O-])c1cc(CN2CCN(c3ccccc3)CC2)c(O)c2ncccc12	Giardia FBPA inh inconclusive (no result: Sm TGR inh)
O=C(C[n+]1cc(Br)cc(Br)c1)c1cccc([N+](=O)[O-])c1	Giardia FBPA inh inconclusive, Sm TGR inh 10µM
CCN1CCOC(=O)C1CC(=O)Nc1cc(C)ccc1OC (centres undefined)	Sm TGR inh 18µM (no result: Giardia FBPA inh, RE007 growth inh, AmpC no deterg)
NC(=O)COC(=O)c1cc(-c2ccco2)nc2ccccc12	Sm TGR inh 3.16µM
CCOC(=O)C1=C(O)/C(=C\c2cc(C)n(-c3ccccc3F)c2C)N=C1C	Giardia FBPA inh inconclusive, Sm TGR inh 25.1µM, AmpC inh detg inconclusive
CCOc1ccc(N=Cc2c(C)[nH]n(-c3nc4ccccc4[nH]3)c2=O)cc1	RE007 growth inh 4µM
CC(O)C(C(=O)OCc1ccc([N+](=O)[O-])cc1)N1C(=O)c2ccccc2C1=O (centres undefined)	AmpC inh detg 79µM
CC(=O)N(C1=C(N2CCOCC2)C(=O)c2ccccc2C1=O)c1ccc(C(=O)O)cc1	Giardia FBPA inh inconclusive, Sm TGR inh 2.82µM
O=C(Nc1ccc(F)cc1)Nc1ccc(S(=O)(=O)N2CCCC2)cc1	none (no result: Giardia FBPA inh)
COC(=O)c1sccc1-n1cccc1C(=O)C(=O)N1CCOCC1	none (no result: Sm TGR inh)

Source: PubChem BioAssay (National Center for Advancing Translational Sciences (NCATS))
